{"source": "PubChem BioAssay (EPA / NIEHS)", "note": "Active and inactive are the calls of the source. Rule for the calls: active = hit-call score of the fitted dose curve at least 0.9, where 1 is the maximum; inactive = score below 0.9.", "data": [{"assay": "ATG_E_Box_CIS: Attagene CIS-FACTORIAL HepG2 Assay for human Enhancer Box (E-box) (AID 2282936)", "settings": "HepG2 E-box cis-reporter transcription, actives raise or lower the signal", "protocol": "ATG_CIS is a cell-based, multiplexed-readout assay that uses HepG2, a human liver cell line, with measurements taken at 24 hours after chemical dosing in a 24-well plate.ATG_E_Box_CIS is one of 52 assay component(s) measured or calculated from the ATG_CIS assay. It is designed to make measurements of mRNA induction, a form of inducible reporter, as detected with fluorescence intensity signals by Reverse transcription polymerase chain reaction (RT-PCR) and Capillary electrophoresis technology.Data from the assay component ATG_E_Box_CIS was analyzed into 1 assay endpoint. This assay endpoint, ATG_E_Box_CIS, was analyzed with bidirectional fitting relative to DMSO as the negative control and baseline of activity. Using a type of inducible reporter, measures of mRNA for gain or loss-of-signal activity can be used to understand the reporter gene at the transcription factor-level as they relate to the gene USF1. Furthermore, this assay endpoint can be referred to as a primary readout, because this assay has produced multiple assay endpoints where this one serves a reporter gene function. To generalize the intended target to other relatable targets, this assay endpoint is annotated to the dna binding intended target family, where the subfamily is basic helix-loop-helix protein.\nHuman liver HepG2 cells are transiently transfected with multiple reporter transcription units (MRTUs) in 6-well plates using FuGene 6 reagent (Roche; 3 ml FuGene/1 mg DNA). The MRTU constructs are regulated by a cis-regulating element (promoter). […] A major difference between the CIS and TRANS system is that in CIS activities of endogenous TFs are measured, whereas the TRANS assay evaluates changes in activities of exogenous, chimeric NR-Gal4 proteins. […] At the end of 24 hour incubation, total RNA was isolated using TriZol reagent (Invitrogen). The isolated RNA is then reverse-transcribed using oligo(dT) primer and Mo-MLV reverse transcriptase (Invitrogen) with DNAse I (Ambion) treatment for 30 min. The one-tenth of the produced cDNA was amplified by PCR using Taq DNA polymerase (Invitrogen) and two reporter sequence-specific primers. The PCR products were fluorescently labeled by primer extension with 6-arboxyfluorescein (6-FAM) 5'-labeled reporter sequence-specific primer (2 min at 95 C, 20 s at 68 C and 10 min at 72 C) and these products were digested with 5U of HpaI (New England Biolabs) for 2h at 37 C. The fragments were purified using Qiaquick PCR columns (Qiagen), analyzed on an ABI 3130xL genetic analyzer (Applied Biosystems) with peak positions identified by using a set of X-rhodamine (ROX)-labeled MapMarker1000 molecular weight standards (BioVentures). The raw capillary electrophoresis data was processed using Attagraph software (Attagene).", "values": [{"smiles": "CC(C)c1ccc(C=O)cc1", "outcome": "inactive"}, {"smiles": "COc1ccc(-c2coc3cc(O)ccc3c2=O)cc1", "outcome": "inactive"}, {"smiles": "CC(C)CC(O)Cc1ccccc1", "note": "(stereo not given)", "outcome": "inactive"}, {"smiles": "CC(=O)OCCC1CCCCC1", "outcome": "inactive"}, {"smiles": "O=C(c1ccccc1)C1CCC1", "outcome": "inactive"}, {"smiles": "COC(=O)C1=C(C)NC(C)=C(C(=O)OCC(C)C)C1c1ccccc1[N+](=O)[O-]", "note": "(stereo not given)", "AC50": "18.6 µM (active)"}, {"smiles": "Nc1ccc(-c2ccc(F)cc2)cc1", "outcome": "inactive"}, {"smiles": "CC(CC=O)c1ccccc1", "note": "(stereo not given)", "outcome": "inactive"}, {"smiles": "OCCCS", "outcome": "inactive"}, {"smiles": "CC1OC1C1CCC2(C)OC2C1", "note": "(stereo not given)", "outcome": "inactive"}, {"smiles": "NC(=O)NNC(N)=O", "outcome": "inactive"}, {"smiles": "O=C(Nc1ccccc1)c1ccccc1O", "outcome": "inactive"}, {"smiles": "O=c1[nH]c(=O)c2[nH]c(=O)[nH]c2[nH]1", "outcome": "inactive"}, {"smiles": "CCN(CC#N)c1cccc(C)c1", "outcome": "inactive"}, {"smiles": "C=C(C)[C@H]1CC=C(C)CC1", "outcome": "inactive"}, {"smiles": "CC(C)(Oc1ccc(C2CC2(Cl)Cl)cc1)C(=O)O", "note": "(stereo not given)", "outcome": "inactive"}, {"smiles": "COC(=O)c1cc(Cl)ccc1[N+](=O)[O-]", "outcome": "inactive"}, {"smiles": "C=CCOc1c(Br)cc(Br)cc1Br", "outcome": "inactive"}, {"smiles": "O=[N+]([O-])c1ccc(CO)cc1", "outcome": "inactive"}, {"smiles": "Cn1c(=O)[nH]c2ncn(C)c2c1=O", "outcome": "inactive"}, {"smiles": "COCC(C)N", "note": "(stereo not given)", "outcome": "inactive"}, {"smiles": "CC(C)(C)C(=O)C=Cc1ccc(Cl)cc1", "AC50": "165 µM (active)"}, {"smiles": "CCCNC(=O)NS(=O)(=O)c1ccc(Cl)cc1", "outcome": "inactive"}, {"smiles": "CN(C)c1ccc(C(=N)c2ccc(N(C)C)cc2)cc1", "AC50": "56.6 µM (active)"}, {"smiles": "CC(=O)[C@H]1[C@H](C#N)C[C@H]2[C@@H]3CC=C4C[C@@H](O)CC[C@]4(C)[C@H]3CC[C@@]21C", "outcome": "inactive"}, {"smiles": "O=c1cc(-c2ccccc2)oc2ccccc12", "outcome": "inactive"}, {"smiles": "CCCCC(CC)COC(=O)c1ccccc1", "note": "(stereo not given)", "outcome": "inactive"}, {"smiles": "Nc1nc2ccccc2[nH]1", "outcome": "inactive"}, {"smiles": "CCCCCCCCCCC=CC#N", "outcome": "inactive"}, {"smiles": "Clc1nc2ccccc2s1", "outcome": "inactive"}, {"smiles": "COCc1c(C(C)C)nc(C(C)C)c(/C=C/[C@@H](O)C[C@@H](O)CC(=O)O)c1-c1ccc(F)cc1", "outcome": "inactive"}, {"smiles": "C[Si](C)(C)O[Si](O)(O)O", "outcome": "inactive"}, {"smiles": "NC(=O)N=NC(N)=O", "outcome": "inactive"}, {"smiles": "Cc1ccc(N)c([N+](=O)[O-])c1", "outcome": "inactive"}, {"smiles": "CCO[Si](CCCN=C=O)(OCC)OCC", "outcome": "inactive"}, {"smiles": "CCCCCc1ccc(Cl)cc1", "outcome": "inactive"}, {"smiles": "CCOC(=O)c1ccc(N(C)C)cc1", "outcome": "inactive"}, {"smiles": "CCCCCCOC(=O)C(C)CC", "note": "(stereo not given)", "outcome": "inactive"}, {"smiles": "CC1(C)[C@H]2CC[C@]1(C)C(=O)C2", "outcome": "inactive"}, {"smiles": "COC(=O)c1ccc2cc(C(=O)OC)ccc2c1", "outcome": "inactive"}]}]}
